This is a sample that favours compounds with a hit; in the whole collection about 1.1% have one here.
TRPV1 potentiator = enhances activation of the human vanilloid receptor TRPV1; Q8NER1; TRPV1-expressing cells, Fluo-8 calcium influx, capsaicin EC20 potentiation; potentiation, % at 8.33 µM; hit rate 0.02% among 320,000; AID 540277; in the data active = potentiation above about 80%; inconclusive = between about 30% and that limit
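Cells expressing TRPV1 were dye-loaded with Fluo-8 and read kinetically: 10 s baseline, 3 min after compound (agonist portion), then 2 min after EC20 capsaicin (allosteric enhancer portion). Calcium-bound dye fluorescence at 480/520 nm.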
gsp ag = agonists of gsp mutant (McCune-Albright syndrome). hit rate 0.13% among 340,000. Potency, µM (doses to about 76.9 µM), actives largely listed as activators. gsp mutant cells, cAMP HTRF, 30 min. AID 624287; active = well fitted activation curve with a large enough effect; inconclusive = small, poorly fitted or top-dose-only effect, or another doubt; inactive = no such curve, though single readings can be large or run the other way; cell line not stated here;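 also: phosphodiesterase inhibitor Ro 20-1724 added with compounds to block cAMP breakdown; nearly all actives have a fitted effect of over 60% in size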
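Cells stably selected in G418 were plated at 2000/well, grown 16-24 hr, then given compounds in DMSO with the PDE inhibitor […] (300 uM solution added) for 30 min at 37C; cAMP was read by HTRF.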
TRPV1 agonist = human TRPV1 agonism. hit rate 0.19% among 320,000. TRPV1-expressing cells, Fluo-8 calcium influx, agonist mode. Q8NER1. activation, % at 8.33 µM; in the data active = activation above about 80%; inconclusive = between about 30% and that limit
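TRPV1-expressing cells were cultured overnight at 35.5C and loaded with Fluo-8 calcium dye for 40 to 90 min at room temperature. After a 10 s baseline, compound was added and calcium influx was read kinetically for 3 min (ex 480/em 520 nm).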
RXFP1 ag = agonists of human relaxin receptor RXFP1; Q9HBX9; HEK293T-RXFP1 cAMP TR-FRET, 30 min; response scale: percent of porcine relaxin response, buffer zero; Potency, µM (highest dose often 57.5 µM), hits mostly activators; hit rate 0.3% among 370,000; active = well fitted activation curve with a large enough effect; inconclusive = small, poorly fitted or top-dose-only effect; also: nearly all actives have a fitted effect of over 60% in size
Target sequence (Q9HBX9 whole entry, looked up): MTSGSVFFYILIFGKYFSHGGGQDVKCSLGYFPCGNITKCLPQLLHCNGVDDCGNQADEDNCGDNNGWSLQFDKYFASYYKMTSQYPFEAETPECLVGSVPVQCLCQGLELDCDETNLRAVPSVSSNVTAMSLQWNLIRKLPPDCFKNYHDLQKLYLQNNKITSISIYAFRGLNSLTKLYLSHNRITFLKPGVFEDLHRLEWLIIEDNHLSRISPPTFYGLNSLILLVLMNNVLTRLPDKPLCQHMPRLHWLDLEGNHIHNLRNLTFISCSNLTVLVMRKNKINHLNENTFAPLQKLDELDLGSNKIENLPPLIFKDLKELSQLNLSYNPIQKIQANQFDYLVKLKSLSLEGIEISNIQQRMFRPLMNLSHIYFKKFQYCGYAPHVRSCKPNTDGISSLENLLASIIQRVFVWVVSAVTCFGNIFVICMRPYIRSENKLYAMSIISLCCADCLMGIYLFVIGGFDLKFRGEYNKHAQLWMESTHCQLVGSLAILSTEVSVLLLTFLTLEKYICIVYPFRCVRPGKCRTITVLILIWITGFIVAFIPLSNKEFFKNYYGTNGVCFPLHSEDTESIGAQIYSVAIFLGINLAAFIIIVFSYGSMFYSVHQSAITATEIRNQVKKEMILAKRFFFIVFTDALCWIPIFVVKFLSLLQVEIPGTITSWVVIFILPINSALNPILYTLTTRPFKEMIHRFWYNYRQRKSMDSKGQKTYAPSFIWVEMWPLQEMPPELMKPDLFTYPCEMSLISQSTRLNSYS
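cAMP rise read by TR-FRET after 30 min, 37C compound exposure (up to 58 uM) in RXFP1-transfected HEK293 cells with Ro 20174 present. EC50 from Hill-equation fits, with 29 nM porcine relaxin as 100% and buffer as basal.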
RXFP1 antagonist = antagonists of human relaxin receptor RXFP1; Q9HBX9; HEK293-RXFP1, relaxin-stimulated cAMP HTRF, 30 min; hits give low values; activity change, negative = inhibition, % at 57.5 µM; hit rate 0.59% among 350,000; AID 1259400;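 active = activity change of -60% or lower, but not beyond a set lower limit; inconclusive = change between -60% and -40%, or beyond the set limit; inactive = change above -40%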
gsp antagonist = gsp mutant antagonism; gsp-mutant cells, cAMP HTRF, 30 min; Potency, µM (titrated, usually from 76.9 µM), hits mostly inhibitors; hit rate 0.4% among 340,000; AID 624288; calls by dose curve; cell line not stated here;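 also: intracellular cAMP measured with PDE inhibitor Ro 20-1724 present during compound exposure; nearly all actives have a fitted effect of over 65% in size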
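HTRF cAMP measurement after 30 min RT detection following 30 min, 37C compound treatment alongside […] (added as 300 uM solution) in G418-selected cells seeded at 2000/well and grown 16–24 h.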
Numbers stand for hits; 0 = inactive; ? = inconclusive; - = no result shown; ! = a repeat was not active; [ ] = remark or other dose.

SMILES	TRPV1 potentiator	gsp ag	TRPV1 agonist	RXFP1 ag	RXFP1 antagonist	gsp antagonist
Cc1cccc(-c2cccc(NC(=O)C3CCCN(C(=O)c4csc(C)n4)C3)c2)c1 (stereo not given)	0	?	0	0	0	35µM
Cn1c(=O)c2c(nc3sccn32)n(C)c1=O	88	?	0	0	0	0
CN1C(CSCC(F)(F)F)Nc2cc(Cl)c(S(N)(=O)=O)cc2S1(=O)=O (stereo not given)	-	-	-	-	0	-
O=C(NCC1CC1(Cl)Cl)Nc1ccc(Cl)c(Cl)c1 (stereo not given)	0	0	?	0	-67	?
OC1(c2ccccc2)CCNCC1	-	-	-	-	0	-
CCCCNC(=O)CS(=O)Cc1nc(-c2cccs2)oc1C (stereo not given)	0	0	0	0	0	0
COc1ccccc1N(C(=O)CCl)c1cn(C(C)=O)c2ccccc12	0	0	0	0	0	0
O=C(NC(Nc1ncc(S(=O)(=O)c2ccc([N+](=O)[O-])cc2)s1)(C(F)(F)F)C(F)(F)F)c1ccc(Cl)cc1	0	0[15.4 µM]	0	0	0	35µM
O=C(NCC1COc2ccccc2O1)c1ccc(Br)s1 (stereo not given)	0	0	85	0	0	0
c1cc2[nH]snc2c2nc(C3CC3)nc12	0	25µM	0	0	0	0
O=C(O)CSc1ccc2ccccc2n1	0	?	0	?	0	0
COc1ccc(C(=O)OCC(=O)N2c3ccccc3CC2C)cc1S(=O)(=O)N1CCOCC1 (stereo not given)	-	0	-	-	0	-
Cc1cc2c(=O)c(C(=O)c3ccncc3)cn(CC(=O)Nc3cccc(C)c3C)c2cc1C	-	-	-	?	0	-
CC(C)c1ccc(NC(=O)c2cnc3sc(N4CCCC4)nn3c2=O)cc1	-	-	-	?	0	-
Cc1ccc(-n2nc3c(=O)n(CC(=O)NCCC4=CCCCC4)nc(C)c3c2C)cc1	0	0	0	0	-102.5	0
CN(C)[C@@H](CCOc1cccc2ccccc12)c1ccccc1	-	-	-	-	0	-
Cc1cccc(CN2C(=O)c3ccccc3Sc3ccc(C(=O)N4CCCC4)cc32)c1	-	-	-	0	-112	-
CCN(Cc1nc2cc(Cl)ccc2c(=O)[nH]1)C(=O)c1nn(C)c(=O)c2ccccc12	0	0	0	0	0	0
COc1cc(CCC(=O)NCc2ccc3c(c2)CCN3C(=O)c2ccccc2)cc(OC)c1OC	-	-	-	0	0	-
CC(=O)c1c(C)[nH]c(C(=O)Nc2cccc(S(=O)(=O)N(C)c3ccccc3)c2)c1C	0	0	0	0	0	32µM
CC(C)Oc1ccc(CCNC(=O)C2CCC(=O)N(C3CCCCCC3)C2)cc1 (stereo not given)	0	?	0	0	0	0
C=CCNC(=O)/C(C#N)=C/c1ccc(OS(=O)(=O)c2ccc(C)cc2)c(OC)c1	0	0	0	0	-60.9	0
COc1cccc(/C=N/Nc2nnc3c(n2)[nH]c2ccccc23)c1OC	0	0	0	0	-61	0
CCC(=O)NC(Nc1sc2c(c1C(=O)OC)CCC2)C(Cl)(Cl)Cl (stereo not given)	0	0	0	0	-	0
Cc1cccc(NC(=O)COc2ccccc2C(=O)NC(C)c2ccccc2)c1 (stereo not given)	0	0	0	0	0	28µM
SMILES	TRPV1 potentiator	gsp ag	TRPV1 agonist	RXFP1 ag	RXFP1 antagonist	gsp antagonist
Cc1cccc2cc(C#N)c(SCC(=O)NCc3cccs3)nc12	0	?	0	13µM	0	0
N#C/C(=C(/O)c1ccco1)c1nc2ccccc2s1	0	0	0	0	0	35µM
NN1C(=O)/C(=C\c2ccco2)SC1=S	-	0[15.4 µM]	-	0	0	0
O=C(CCCn1c(=O)c2cccn2c2ccccc21)NCCc1ccc(Cl)cc1	-	-	-	0	-71.1	-
Cc1cc2ccc3ccccc3c2cc1CN(C)C	0	0[15.4 µM]	0	0	-107	0
C=CCn1c(C2CC2)n[nH]c1=S	0	0	0	0	0	0
CN(c1cccc(NC(=O)c2ccc(Cl)c(S(=O)(=O)Nc3ccccc3)c2)c1)S(C)(=O)=O	0	0	0	0	0	8.91µM
CCOC(=O)c1ccc(NC(=O)c2nc(S(=O)(=O)Cc3ccccc3)ncc2Cl)cc1	0	0[15.4 µM]	0	0	-62!	0
COCc1cc(CN(C)C(=O)C2CCC(=O)N(Cc3cccc(OC)c3)C2)[nH]n1 (stereo not given)	0	0	0	0	-78	0
Cc1nn(CCCC(=O)NCc2ccc(F)cc2)c(=O)c2nccn12	0	?	0	28µM	0	0
COc1ccc(OC)c(S(=O)(=O)N/N=C\c2c[nH]c3ccccc23)c1	0	0[15.4 µM]	0	0	0	0
O=C(CSc1ccc(Br)cc1)N1CCOCC1	0	?	80	0	0	0
COc1ccc(C(CCNCc2ccccc2)c2ccc(F)cc2)cc1 (stereo not given)	0	0	0	0	0	0
O=C(Nc1cccc(C(F)(F)F)c1)c1ccc2nc(-c3ccco3)c(-c3ccco3)nc2c1	0	0	0	0	-97	0
CCN(CC)CC(O)Cn1c2ccccc2c2ccccc21 (stereo not given)	0	0	0	0	0	0
CCN(CC)C(=O)Cn1cc(S(=O)(=O)CC(=O)NCc2ccc(C)cc2)c2ccccc21	-	0[15.4 µM]	-	-	0	0
Cc1noc(C(=O)Nc2ccc(C#N)cc2)c1Cl	0	0[15.4 µM]	0	0	0	0
Cc1noc2ncnc(N3CCN(c4cccc(Cl)c4)CC3)c12	0	0	0	0	0	35µM
CCc1c(C(=O)Nc2cc(C)cc(C)c2)[nH]c(C)c1C(C)=O	0	0	0	0	0	35µM
Cc1ccc(-c2ccccc2C#N)cc1	-	-	-	-	0	-
CCOC(=O)C[C@H]1c2ccccc2S(=O)(=O)N1Cc1cccc(C(F)(F)F)c1	-	0	-	-	-	0
O=C(Nc1ccc(Br)cc1F)c1cc(S(=O)(=O)NCc2ccc(F)cc2)ccc1F	-	-	-	0	0	-
CCCOc1cccc(OCCSc2nc(C)cc(=O)[nH]2)c1	0	0	81.6	0	0	?
Cc1ccc(Nc2ncnc3c2oc2ccccc23)cc1	0	0	93	0	0	0
CCc1ccc2c(c1)/C(=C/C(=O)c1cccs1)C(=O)N2	0	0	0	0	-92	0
CCS(=O)(=O)c1ncc(Cl)c(C(=O)Nc2ccccc2)n1	-	-	-	0	-88	-
OCCN(CCO)c1ccc2ccccc2c1	0	?	0	0	0	0

Screening results deposited in PubChem BioAssay by National Center for Advancing Translational Sciences (NCATS).
